# Inconclusive results are not listed. The source made the active and inactive calls. How the source made its calls, unless noted: active means hit-call score of the fitted dose curve at least 0.9, where 1 is the maximum; inconclusive means response in the unintended direction; inactive means score below 0.9.
# Key:
# [1] = molecular target: human Peroxisome Proliferator-activated Receptor alpha (PPARa), PPARA (gene 5465) (UniProt Q07869); experiment: ATG_PPARa_TRANS: Attagene TRANS-FACTORIAL HepG2 Assay for human Peroxisome Proliferator-activated Receptor alpha (PPARa) (AID 2283001);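 on AC50: potency for gain of reporter signal over DMSO so agonist or activator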
# Chain of human Peroxisome Proliferator-activated Receptor alpha (PPARa), PPARA (gene 5465) (Q07869 whole entry, looked up, the tested form may be a part): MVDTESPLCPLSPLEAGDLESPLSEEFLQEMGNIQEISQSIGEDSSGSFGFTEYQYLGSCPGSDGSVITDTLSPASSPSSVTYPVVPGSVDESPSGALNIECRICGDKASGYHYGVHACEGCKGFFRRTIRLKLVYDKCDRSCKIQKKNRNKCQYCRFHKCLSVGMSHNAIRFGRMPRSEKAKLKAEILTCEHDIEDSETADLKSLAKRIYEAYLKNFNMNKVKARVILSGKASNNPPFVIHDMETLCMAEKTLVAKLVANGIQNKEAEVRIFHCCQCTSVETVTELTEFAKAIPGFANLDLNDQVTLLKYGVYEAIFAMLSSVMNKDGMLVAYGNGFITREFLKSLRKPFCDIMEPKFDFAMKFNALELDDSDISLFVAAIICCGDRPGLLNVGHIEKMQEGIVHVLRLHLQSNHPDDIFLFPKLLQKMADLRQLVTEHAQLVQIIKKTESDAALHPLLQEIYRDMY
# Method in brief: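 Measures transcriptional activity of an exogenous chimeric PPARa-Gal4 protein in transiently transfected HepG2 cells after 24 h dosing. Reporter mRNA quantified via RT-PCR and capillary electrophoresis; DMSO served as negative control.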
# [2] = molecular target: human Retinoic Acid Receptor beta (RARb), RARB (gene 5915) (UniProt P10826); experiment: ATG_RARb_TRANS: Attagene TRANS-FACTORIAL HepG2 Assay for human Retinoic Acid Receptor beta (AID 2283004)
# Chain of human Retinoic Acid Receptor beta (RARb), RARB (gene 5915) (P10826 whole entry, looked up, the tested form may be a part): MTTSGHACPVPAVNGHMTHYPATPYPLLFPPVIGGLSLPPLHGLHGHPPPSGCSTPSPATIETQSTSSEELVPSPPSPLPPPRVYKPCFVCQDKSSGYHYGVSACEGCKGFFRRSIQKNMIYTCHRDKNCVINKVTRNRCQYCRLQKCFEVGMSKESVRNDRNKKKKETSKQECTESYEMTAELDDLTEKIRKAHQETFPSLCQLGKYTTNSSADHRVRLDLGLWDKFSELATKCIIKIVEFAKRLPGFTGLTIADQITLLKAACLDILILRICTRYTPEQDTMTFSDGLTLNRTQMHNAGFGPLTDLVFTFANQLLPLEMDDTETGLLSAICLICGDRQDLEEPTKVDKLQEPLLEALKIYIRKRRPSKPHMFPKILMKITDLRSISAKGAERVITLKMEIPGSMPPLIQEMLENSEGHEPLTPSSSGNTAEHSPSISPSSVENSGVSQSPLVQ
# Method in brief: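 Induction of reporter mRNA from a chimeric RARb-Gal4 construct was measured by RT-PCR, FAM labelling, HpaI digestion and capillary electrophoresis. Measurements followed 24 h compound treatment of transiently transfected human HepG2 liver cells, with DMSO as baseline.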
# [3] = molecular target: Retinoic acid receptor alpha (Homo sapiens) (UniProt P10276); experiment: ATG_RARa_TRANS: Attagene TRANS-FACTORIAL HepG2 Assay for human Retinoic Acid Receptor alpha (RARa) (AID 2283005)
# Chain of Retinoic acid receptor alpha (Homo sapiens) (P10276 whole entry, looked up, the tested form may be a part): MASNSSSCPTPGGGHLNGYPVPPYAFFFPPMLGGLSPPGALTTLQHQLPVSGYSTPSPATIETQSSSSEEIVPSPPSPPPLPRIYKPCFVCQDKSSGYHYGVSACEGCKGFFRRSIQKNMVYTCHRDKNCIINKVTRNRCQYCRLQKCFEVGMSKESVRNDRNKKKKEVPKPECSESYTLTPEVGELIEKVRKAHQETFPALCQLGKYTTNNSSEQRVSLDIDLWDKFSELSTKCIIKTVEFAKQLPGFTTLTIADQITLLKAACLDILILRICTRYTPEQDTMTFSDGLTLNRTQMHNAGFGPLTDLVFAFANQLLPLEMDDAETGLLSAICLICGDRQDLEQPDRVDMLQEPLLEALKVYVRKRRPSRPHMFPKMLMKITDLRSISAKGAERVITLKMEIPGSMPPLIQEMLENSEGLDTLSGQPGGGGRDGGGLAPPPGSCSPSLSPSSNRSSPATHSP
# Method in brief: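 HepG2 transiently transfected with multiplex GAL4-UAS reporter units including a human RARa–GAL4 chimera; 24 h compound exposure. Reporter mRNA quantified by RT-PCR, 6-FAM labeling and capillary electrophoresis; gain of signal versus DMSO.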
# [4] = molecular target: Peroxisome proliferator-activated receptor gamma (Homo sapiens) (UniProt P37231); experiment: ATG_PPARg_TRANS: Attagene TRANS-FACTORIAL HepG2 Assay for human Peroxisome Proliferator-activated Receptor-gamma (PPARg) (AID 2283007)
# Chain of Peroxisome proliferator-activated receptor gamma (Homo sapiens) (P37231 whole entry, looked up): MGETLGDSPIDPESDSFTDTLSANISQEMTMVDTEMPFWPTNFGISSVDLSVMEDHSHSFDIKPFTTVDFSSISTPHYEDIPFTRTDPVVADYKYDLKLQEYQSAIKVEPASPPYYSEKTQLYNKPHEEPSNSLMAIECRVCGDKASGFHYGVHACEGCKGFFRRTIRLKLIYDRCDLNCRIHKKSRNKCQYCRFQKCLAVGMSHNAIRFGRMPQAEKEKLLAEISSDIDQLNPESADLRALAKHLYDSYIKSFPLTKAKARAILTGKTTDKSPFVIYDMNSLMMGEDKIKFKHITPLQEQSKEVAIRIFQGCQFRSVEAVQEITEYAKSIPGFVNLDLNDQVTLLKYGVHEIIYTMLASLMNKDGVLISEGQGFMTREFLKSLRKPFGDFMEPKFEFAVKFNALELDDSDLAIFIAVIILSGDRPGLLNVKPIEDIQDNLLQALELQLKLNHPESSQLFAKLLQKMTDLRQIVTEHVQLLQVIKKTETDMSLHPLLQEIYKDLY
# Method in brief: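 Twenty-four hours after chemical dosing of transiently transfected HepG2 cells, isolated RNA was converted to cDNA, reporter sequences amplified and 6-FAM-labelled, then HpaI-digested and analysed by capillary electrophoresis. Signal increase against DMSO was fitted.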
# [5] = molecular target: Nuclear receptor subfamily 1 group I member 2 (Homo sapiens) (UniProt O75469); experiment: ATG_PXR_TRANS: Attagene TRANS-FACTORIAL HepG2 Assay for human Pregnane X Receptor (PXR) (AID 2283008)
# Chain of Nuclear receptor subfamily 1 group I member 2 (Homo sapiens) (O75469 whole entry, looked up, the tested form may be a part): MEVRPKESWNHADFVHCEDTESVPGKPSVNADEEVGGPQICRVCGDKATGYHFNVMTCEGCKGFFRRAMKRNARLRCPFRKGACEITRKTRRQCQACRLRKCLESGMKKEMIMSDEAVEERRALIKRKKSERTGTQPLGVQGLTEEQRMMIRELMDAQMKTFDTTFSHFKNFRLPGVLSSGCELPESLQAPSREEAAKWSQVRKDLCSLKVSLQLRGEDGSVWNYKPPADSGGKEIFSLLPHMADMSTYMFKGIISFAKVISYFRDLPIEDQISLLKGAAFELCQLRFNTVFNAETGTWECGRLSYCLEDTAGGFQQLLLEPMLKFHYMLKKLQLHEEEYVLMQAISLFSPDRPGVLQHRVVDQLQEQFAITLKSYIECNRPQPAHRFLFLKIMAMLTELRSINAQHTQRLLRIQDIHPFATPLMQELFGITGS
# Method in brief: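 HepG2 cells transiently transfected with multiple reporter units, here a PXR-GAL4 chimera driving a GAL4-UAS reporter; 24 h compound exposure. Reporter mRNA measured by RT-PCR, FAM labelling and capillary electrophoresis; gain of signal fitted against DMSO baseline.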
# [6] = molecular target: Retinoic acid receptor RXR-alpha (Homo sapiens) (UniProt P19793); experiment: ATG_RXRa_TRANS: Attagene TRANS-FACTORIAL HepG2 Assay for human Retinoid X Receptor alpha (RXRa) (AID 2283012)
# Method in brief: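 Cells (HepG2) carried transiently transfected GAL4-responsive reporter units. Following a 24 h chemical incubation, reporter mRNA induction was read via RT-PCR fragment analysis; DMSO served as negative control and baseline.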
# [7] = molecular target: human Thyroid Receptor alpha (THRa1), THRA (gene 7067) (UniProt P10827); experiment: ATG_THRa1_TRANS: Attagene TRANS-FACTORIAL HepG2 Assay for human Thyroid Receptor alpha (THRa1) (AID 2283014)
# Chain of human Thyroid Receptor alpha (THRa1), THRA (gene 7067) (P10827 whole entry, looked up, the tested form may be a part): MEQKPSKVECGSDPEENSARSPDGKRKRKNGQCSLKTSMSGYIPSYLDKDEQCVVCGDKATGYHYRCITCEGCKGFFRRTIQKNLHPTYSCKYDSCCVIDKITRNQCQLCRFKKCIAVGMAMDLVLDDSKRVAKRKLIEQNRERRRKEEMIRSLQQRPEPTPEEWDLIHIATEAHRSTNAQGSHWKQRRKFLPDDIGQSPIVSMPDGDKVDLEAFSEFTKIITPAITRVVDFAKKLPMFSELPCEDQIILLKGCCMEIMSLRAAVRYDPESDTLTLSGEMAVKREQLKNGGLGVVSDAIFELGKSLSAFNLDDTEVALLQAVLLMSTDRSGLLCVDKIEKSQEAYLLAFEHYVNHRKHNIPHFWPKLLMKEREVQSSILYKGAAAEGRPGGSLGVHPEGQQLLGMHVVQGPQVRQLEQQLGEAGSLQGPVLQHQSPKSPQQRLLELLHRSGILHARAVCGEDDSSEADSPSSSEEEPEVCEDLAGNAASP
# Method in brief: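 Transcripts from GAL4-UAS-driven reporters, measured after 24 h compound exposure by RT-PCR plus capillary electrophoresis of 6-FAM-labeled fragments, were fitted for gain of signal relative to DMSO. Cells: transiently transfected HepG2 expressing NR-Gal4 chimeras.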
# [8] = read-out: Intercellular Adhesion Molecule 1 (ICAM1), ICAM1 (gene 3383); experiment: BSK_3C_ICAM1: BioMAP Diversity Plus: 3C Assay for Intercellular Adhesion Molecule 1 (ICAM1) Biomarker Activity (AID 2283003; active means hit-call score of the fitted dose curve at least 0.9, where 1 is the maximum; inactive means score below 0.9); conditions: primary human endothelial cells (HUVEC); actives raise or lower the signal
# Method in brief: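 Human vascular endothelial primary cells, 3C conditions, 24 h treatment. ICAM-1 by ELISA.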
# [9] = BSK_3C_Proliferation: Cell Proliferation Assessment in the BioMAP Diversity Plus: 3C Assay (AID 2283006; active means hit-call score of the fitted dose curve at least 0.9, where 1 is the maximum; inactive means score below 0.9;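 on AC50: potency may reflect either rise or fall in cell number versus DMSO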); conditions: primary human endothelial cells (HUVEC)
# Method in brief: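 Proliferation of human vascular endothelial primary cells after 48 h dosing, quantified as SRB-stained protein at 560 nm relative to DMSO.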
# [10] = molecular target: human Retinoic Acid Receptor gamma (RARg), RARG (gene 5916) (UniProt P13631); experiment: ATG_RARg_TRANS: Attagene TRANS-FACTORIAL HepG2 Assay for human Retinoic Acid Receptor gamma (RARg) (AID 2283009)
# Method in brief: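 HepG2, RARg-GAL4 TRANS system, 24 h exposure; reporter mRNA by RT-PCR + CE fluorescence; increase over DMSO.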
# [11] = read-out: E-selectin (Homo sapiens) (UniProt P16581); experiment: BSK_3C_Eselectin: BioMAP Diversity Plus: 3C Assay for Eselectin Biomarker Activity (AID 2283015; active means hit-call score of the fitted dose curve at least 0.9, where 1 is the maximum; inactive means score below 0.9;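 on outcome: cell surface E-selectin protein quantified by ELISA 24 h after dosing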); conditions: primary human endothelial cells (HUVEC); actives raise or lower the signal
# Method in brief: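 E-selectin ELISA readout, fitted bidirectionally relative to DMSO, taken 24 h post-dosing in HUVEC cultures of the 3C system. Overt cytotoxicity tracked with sulforhodamine B staining of parallel wells.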
# [12] = read-out: Interleukin-1 alpha (IL1a), IL1A (gene 3552); experiment: BSK_BE3C_IL1a: BioMAP Diversity Plus: BE3C Assay for Interleukin-1 alpha (IL1a) Biomarker Activity (AID 2283016; active means hit-call score of the fitted dose curve at least 0.9, where 1 is the maximum; inactive means score below 0.9); conditions: primary human bronchial epithelial cells; actives raise or lower the signal
# Method in brief: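 Cultures of primary human bronchial epithelial cells receive test chemical. After 24 h, IL-1a is quantified by ELISA, while parallel wells are fixed in TCA and SRB-stained for total protein. Changes in either direction are fitted relative to DMSO.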
# [13] = read-out: Monocyte Chemoattractant Protein-1 (MCP1), CCL2 (gene 6347); experiment: BSK_3C_MCP1: BioMAP Diversity Plus: 3C Assay for Monocyte Chemoattractant Protein-1 (MCP1) Biomarker Activity (AID 2283017; active means hit-call score of the fitted dose curve at least 0.9, where 1 is the maximum; inactive means score below 0.9); conditions: primary human endothelial cells (HUVEC); actives raise or lower the signal
# Method in brief: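 MCP-1 was measured by ELISA 24 h after dosing in primary HUVEC 3C cultures and fitted in both directions relative to DMSO; cytotoxicity was checked by SRB total-protein staining in parallel wells.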
# [14] = read-out: Monocyte Chemoattractant Protein-1 (MCP1), CCL2 (gene 6347); experiment: BSK_4H_MCP1: BioMAP Diversity Plus: 4H Assay for Monocyte Chemoattractant Protein-1 (MCP1) Biomarker Activity (AID 2283018; active means hit-call score of the fitted dose curve at least 0.9, where 1 is the maximum; inactive means score below 0.9); conditions: primary human endothelial cells (HUVEC); actives raise or lower the signal
# Method in brief: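 Readout: MCP-1 ELISA on compound-treated HUVEC, sampled 24 h post-dosing. Baseline and negative control DMSO; bidirectional fit. Overt toxicity checked alongside by sulforhodamine B protein staining at time of biomarker measurement.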
# [15] = read-out: Human Leukocyte Antigen - DR isotype (HLADR), HLA-DRA (gene 3122); experiment: BSK_3C_HLADR: BioMAP Diversity Plus: 3C Assay for Human Leukocyte Antigen - DR isotype (HLADR) Biomarker Activity (AID 2283019; active means hit-call score of the fitted dose curve at least 0.9, where 1 is the maximum; inactive means score below 0.9;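 on outcome: ELISA of cell-surface HLA-DR on HUVEC 24 h after dosing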); conditions: primary human endothelial cells (HUVEC); actives raise or lower the signal
# Method in brief: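 Bidirectional fitting against DMSO was applied to the HLA-DR ELISA signal from human umbilical vein endothelial cells, 24 h post-dose. Cytotoxicity came from parallel SRB total-protein staining; 3C proliferation was counted by SRB at 48 h.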
# [16] = read-out: Interleukin-8 (IL8), CXCL8 (gene 3576); experiment: BSK_3C_IL8: BioMAP Diversity Plus: 3C Assay for Interleukin-8 (IL8) Biomarker Activity (AID 2283020; active means hit-call score of the fitted dose curve at least 0.9, where 1 is the maximum; inactive means score below 0.9); conditions: primary human endothelial cells (HUVEC); actives raise or lower the signal
# Method in brief: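 Human vascular endothelial cells (umbilical vein) in the 3C system; IL-8 level detected by ELISA at 24 h post-dose, with DMSO as baseline.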
# [17] = molecular target: human RAR-related Orphan Receptor beta (RORb), RORB (gene 6096) (UniProt Q92753); experiment: ATG_RORb_TRANS: Attagene TRANS-FACTORIAL HepG2 Assay for human RAR-related Orphan Receptor beta (RORb) (AID 2283010)
# Chain of human RAR-related Orphan Receptor beta (RORb), RORB (gene 6096) (Q92753 whole entry, looked up, the tested form may be a part): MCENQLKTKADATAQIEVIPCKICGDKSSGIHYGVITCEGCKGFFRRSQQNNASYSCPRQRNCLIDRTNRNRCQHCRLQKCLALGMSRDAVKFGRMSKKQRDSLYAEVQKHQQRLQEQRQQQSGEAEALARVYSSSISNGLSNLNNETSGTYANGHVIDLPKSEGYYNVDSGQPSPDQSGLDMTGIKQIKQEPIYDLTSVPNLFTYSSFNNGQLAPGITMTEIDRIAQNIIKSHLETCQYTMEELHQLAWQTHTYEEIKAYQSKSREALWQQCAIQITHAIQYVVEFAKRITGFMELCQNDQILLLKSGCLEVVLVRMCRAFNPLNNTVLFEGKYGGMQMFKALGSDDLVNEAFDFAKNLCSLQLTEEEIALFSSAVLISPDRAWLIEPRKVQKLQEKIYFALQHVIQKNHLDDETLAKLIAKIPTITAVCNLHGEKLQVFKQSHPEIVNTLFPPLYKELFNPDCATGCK
# Method in brief: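 In this TRANS-format test, human HepG2 cells express chimeric NR-Gal4 fusion proteins driving GAL4-UAS reporters. After 24 h dosing, reporter transcripts are measured by fluorescent RT-PCR/capillary electrophoresis, with DMSO as negative control.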
# [18] = molecular target: human RAR-related Orphan Receptor gamma (RORg), RORC (gene 6097) (UniProt P51449); experiment: ATG_RORg_TRANS: Attagene TRANS-FACTORIAL HepG2 Assay for human RAR-related Orphan Receptor gamma (RORg) (AID 2283011);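 on AC50: potency for induction of reporter transcripts above DMSO so activators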
# Chain of human RAR-related Orphan Receptor gamma (RORg), RORC (gene 6097) (P51449 whole entry, looked up, the tested form may be a part): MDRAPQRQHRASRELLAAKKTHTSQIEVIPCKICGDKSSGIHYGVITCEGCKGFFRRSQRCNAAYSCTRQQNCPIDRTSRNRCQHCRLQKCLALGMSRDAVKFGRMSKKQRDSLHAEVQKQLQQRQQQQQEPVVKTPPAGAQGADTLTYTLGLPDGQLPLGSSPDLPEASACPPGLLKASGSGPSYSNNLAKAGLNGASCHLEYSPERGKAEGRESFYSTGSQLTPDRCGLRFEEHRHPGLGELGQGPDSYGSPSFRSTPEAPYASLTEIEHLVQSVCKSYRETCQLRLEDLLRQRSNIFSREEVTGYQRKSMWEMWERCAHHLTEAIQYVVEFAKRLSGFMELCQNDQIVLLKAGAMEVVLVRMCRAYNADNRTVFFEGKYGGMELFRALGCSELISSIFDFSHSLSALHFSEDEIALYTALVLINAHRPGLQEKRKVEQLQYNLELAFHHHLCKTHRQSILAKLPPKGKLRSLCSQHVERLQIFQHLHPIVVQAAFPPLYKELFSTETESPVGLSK
# Method in brief: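 Reporter transcripts from a transfected RORg-GAL4 chimera in HepG2 cells were quantified 24 h after dosing by RT-PCR, 6-FAM labelling, HpaI digestion and capillary electrophoresis; increases over DMSO baseline were fitted.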
# [19] = molecular target: human Retinoid X Receptor beta (RXRb), RXRB (gene 6257) (UniProt P28702); experiment: ATG_RXRb_TRANS: Attagene TRANS-FACTORIAL HepG2 Assay for human Retinoid X Receptor beta (RXRb) (AID 2283013)
# Method in brief: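 Multiplexed TRANS reporter assay in HepG2; 24 h dosing; reporter mRNA by RT-PCR/CE fluorescence; gain-of-signal relative to DMSO.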
# [20] = molecular target: human Peroxisome Proliferator-activated Receptor delta (PPARd), PPARD (gene 5467) (UniProt Q03181); experiment: ATG_PPARd_TRANS: Attagene TRANS-FACTORIAL HepG2 Assay for human Peroxisome Proliferator-activated Receptor delta (PPARd) (AID 2283002)
# Chain of human Peroxisome Proliferator-activated Receptor delta (PPARd), PPARD (gene 5467) (Q03181 whole entry, looked up, the tested form may be a part): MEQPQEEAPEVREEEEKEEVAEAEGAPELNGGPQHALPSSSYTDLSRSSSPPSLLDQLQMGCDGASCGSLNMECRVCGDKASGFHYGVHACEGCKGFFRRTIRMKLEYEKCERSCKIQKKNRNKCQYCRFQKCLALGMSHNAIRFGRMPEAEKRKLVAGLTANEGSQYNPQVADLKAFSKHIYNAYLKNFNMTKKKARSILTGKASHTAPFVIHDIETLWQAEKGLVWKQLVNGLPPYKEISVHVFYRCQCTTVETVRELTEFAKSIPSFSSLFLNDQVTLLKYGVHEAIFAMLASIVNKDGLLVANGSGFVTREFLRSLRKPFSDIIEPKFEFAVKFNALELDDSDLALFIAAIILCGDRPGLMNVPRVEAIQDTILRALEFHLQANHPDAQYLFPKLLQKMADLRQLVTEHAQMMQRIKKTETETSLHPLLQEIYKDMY
# Method in brief: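 Fluorescence from capillary electrophoresis of labelled RT-PCR reporter fragments gives the signal; DMSO sets baseline. Cells: HepG2 transiently carrying GAL4-UAS reporter units plus chimeric nuclear receptor-Gal4 proteins, exposed to chemicals for 24 h.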
# Chain of E-selectin (Homo sapiens) (P16581 whole entry, looked up): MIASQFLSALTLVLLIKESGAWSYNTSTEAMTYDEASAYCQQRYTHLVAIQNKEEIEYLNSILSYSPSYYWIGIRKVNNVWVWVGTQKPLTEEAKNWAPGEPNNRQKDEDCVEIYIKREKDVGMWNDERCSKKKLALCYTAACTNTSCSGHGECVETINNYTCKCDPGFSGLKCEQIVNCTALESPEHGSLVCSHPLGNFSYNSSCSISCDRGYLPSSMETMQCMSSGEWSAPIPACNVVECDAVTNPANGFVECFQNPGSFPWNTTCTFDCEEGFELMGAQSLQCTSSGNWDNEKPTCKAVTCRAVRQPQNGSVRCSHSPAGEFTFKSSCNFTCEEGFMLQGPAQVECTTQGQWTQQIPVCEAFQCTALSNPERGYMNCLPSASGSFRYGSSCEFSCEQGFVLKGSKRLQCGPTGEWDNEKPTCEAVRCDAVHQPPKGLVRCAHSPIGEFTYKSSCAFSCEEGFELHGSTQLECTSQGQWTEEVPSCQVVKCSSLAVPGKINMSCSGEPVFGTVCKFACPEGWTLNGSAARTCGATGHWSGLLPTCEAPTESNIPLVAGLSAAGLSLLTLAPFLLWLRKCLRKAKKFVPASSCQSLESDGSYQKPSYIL
smiles,measurement,setting,value
Cc1ccccc1C,outcome,[1],inactive
same,outcome,[2],inactive
same,outcome,[3],inactive
same,outcome,[4],inactive
same,outcome,[5],inactive
same,outcome,[6],inactive
same,outcome,[7],inactive
O=c1c2ccccc2oc2ccccc12,outcome,[1],inactive
same,outcome,[8],inactive
same,outcome,[2],inactive
same,outcome,[3],inactive
same,outcome,[9],inactive
same,outcome,[10],inactive
same,outcome,[6],inactive
same,outcome,[7],inactive
same,outcome,[11],inactive
same,AC50,[12],0.173 µM (active)
same,outcome,[13],inactive
same,outcome,[14],inactive
same,outcome,[15],inactive
same,outcome,[16],inactive
C=CC(=O)OCC(Br)CBr (stereo unspecified),AC50,[1],144 µM (active)
same,AC50,[8],30.1 µM (active)
same,AC50,[9],9.42 µM (active)
same,AC50,[4],51.6 µM (active)
same,AC50,[5],100 µM (active)
same,outcome,[17],inactive
same,AC50,[18],176 µM (active)
same,outcome,[6],inactive
same,outcome,[7],inactive
same,AC50,[11],20 µM (active)
same,AC50,[12],20 µM (active)
same,AC50,[13],31.8 µM (active)
same,AC50,[14],26.6 µM (active)
same,AC50,[15],5.44 µM (active)
same,AC50,[16],20 µM (active)
O=C1C(N(CO)C(=O)NCO)N(CO)C(=O)N1CO (stereo unspecified),outcome,[1],inactive
same,outcome,[2],inactive
same,outcome,[3],inactive
same,outcome,[4],inactive
same,outcome,[10],inactive
same,outcome,[17],inactive
same,outcome,[18],inactive
same,outcome,[19],inactive
NC(=O)N=NC(N)=O,outcome,[1],inactive
same,outcome,[20],inactive
same,outcome,[4],inactive
same,outcome,[18],inactive
same,outcome,[6],inactive
CCCCCCCCO[C@@H]1O[C@H](CO)[C@@H](O)[C@H](O)[C@H]1O,outcome,[1],inactive
same,outcome,[20],inactive
same,outcome,[4],inactive
same,outcome,[18],inactive
same,outcome,[6],inactive
same,outcome,[7],inactive
CCc1nccnc1C,outcome,[1],inactive
same,outcome,[2],inactive
same,outcome,[4],inactive
same,outcome,[5],inactive
same,outcome,[17],inactive
same,outcome,[6],inactive
same,outcome,[7],inactive
COCCOCCOCCOCCOC,outcome,[1],inactive
same,outcome,[20],inactive
same,outcome,[5],inactive
same,outcome,[6],inactive
O=c1[nH]nc(-c2ccc([N+](=O)[O-])o2)o1,outcome,[1],inactive
same,outcome,[20],inactive
same,outcome,[17],inactive
same,outcome,[6],inactive
same,outcome,[7],inactive
O=C(Nc1ccccc1SSc1ccccc1NC(=O)c1ccccc1)c1ccccc1,AC50,[1],23.4 µM (active)
same,outcome,[8],inactive
same,AC50,[9],5.29 µM (active)
same,AC50,[4],17.7 µM (active)
same,AC50,[5],8.27 µM (active)
same,outcome,[6],inactive
same,outcome,[19],inactive
same,outcome,[7],inactive
same,outcome,[11],inactive
same,outcome,[12],inactive
same,AC50,[13],8.27 µM (active)
same,AC50,[14],9.13 µM (active)
same,AC50,[15],10 µM (active)
same,outcome,[16],inactive
NC(=O)OCC(COC(N)=O)c1ccccc1,outcome,[1],inactive
same,outcome,[20],inactive
same,outcome,[5],inactive
same,outcome,[17],inactive
same,outcome,[18],inactive
same,outcome,[7],inactive
